Compound activity: PubChem, National Center for Advancing Translational Sciences (NCATS)
An excerpt weighted towards active compounds, which were near 11% of everything screened.
G9a block – G9a (human) methyltransferase inhibition; Potency, µM (doses to about 102 µM), inactives show at the highest dose activity, negative = inhibition, actives largely listed as inhibitors; 350,000 compounds, 8.8% hits; G9a H3K9 monomethylation, AlphaScreen, 2 h; note: potency is the fitted concentration of half-maximal effect; % is set by controls: 0 for no effect and ±100 for the full control effect; nearly all actives have a fitted effect of over 75% in size
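Using a bead-based AlphaScreen, monomethylated H3K9 product from 2 h room-temperature reactions (G9a 20 nM, peptide 500 nM, SAM 20 uM) was detected with 0.5 ug/mL rabbit anti-H3K9me1 antibody.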
JMJD2A Tudor – blocks the human JMJD2A Tudor domain. AID 504339. 390,000 compounds, 4.4% hits. AlphaScreen JMJD2A-Tudor / H3K4me3 peptide binding. Potency, µM (top dose mostly 114 µM), for inactives: at the top dose activity change, negative = inhibition, actives largely listed as inhibitors; note: potency is the fitted concentration of half-maximal effect; % is set by controls: 0 for no effect and ±100 for the full control effect; nearly all actives have a fitted effect of over 50% in size
L3MBTL1 block – L3MBTL1 (human) inhibition; 230,000 compounds, 0.66% hits; AlphaScreen L3MBTL1–H3K9me1 peptide binding; Potency, µM (doses to about 57.1 µM), for inactives: at the top dose activity, negative = inhibition, actives largely listed as inhibitors; AID 485360; Q9Y468; note: potency is the fitted concentration of half-maximal effect; % is set by controls: 0 for no effect and ±100 for the full control effect; nearly all actives have a fitted effect of over 60% in size
Target sequence (Q9Y468 whole entry, looked up): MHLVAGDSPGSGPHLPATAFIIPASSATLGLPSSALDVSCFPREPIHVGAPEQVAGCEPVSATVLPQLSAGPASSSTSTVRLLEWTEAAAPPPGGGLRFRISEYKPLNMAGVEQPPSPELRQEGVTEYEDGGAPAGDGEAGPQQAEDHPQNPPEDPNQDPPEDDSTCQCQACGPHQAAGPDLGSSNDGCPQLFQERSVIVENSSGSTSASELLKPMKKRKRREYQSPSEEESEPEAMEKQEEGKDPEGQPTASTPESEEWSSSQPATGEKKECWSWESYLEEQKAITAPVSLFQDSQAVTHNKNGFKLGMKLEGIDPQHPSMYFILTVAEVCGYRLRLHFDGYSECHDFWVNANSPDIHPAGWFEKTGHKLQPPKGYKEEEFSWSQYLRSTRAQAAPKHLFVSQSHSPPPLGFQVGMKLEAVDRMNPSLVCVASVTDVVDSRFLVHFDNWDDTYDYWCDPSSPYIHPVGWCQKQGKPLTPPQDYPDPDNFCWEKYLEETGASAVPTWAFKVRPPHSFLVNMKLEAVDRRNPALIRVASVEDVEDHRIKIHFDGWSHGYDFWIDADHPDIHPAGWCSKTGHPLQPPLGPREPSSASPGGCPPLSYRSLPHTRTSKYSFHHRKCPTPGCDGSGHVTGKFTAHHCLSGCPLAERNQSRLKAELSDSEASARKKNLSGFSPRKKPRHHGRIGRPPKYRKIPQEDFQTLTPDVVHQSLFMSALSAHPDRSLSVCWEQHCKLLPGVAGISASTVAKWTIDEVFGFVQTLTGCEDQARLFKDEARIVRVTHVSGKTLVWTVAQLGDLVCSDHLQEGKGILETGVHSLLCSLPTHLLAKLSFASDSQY
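AlphaScreen proximity signal between nickel-chelate acceptor and streptavidin donor beads (final 10 ug/mL) reports binding of 50 nM L3MBTL1 to 75 nM biotin-H3 K9me1 peptide; complex incubated with compounds 30 min at room temperature; cefsulodin titration as control.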
PI5P4Ka inh – inhibitors of human PI5P4K alpha. PI5P4Kalpha enzyme, ADP-Glo luminescence, 60 min; active compounds read low. max response, %. P48426. 330,000 compounds, 1.2% hits; active = max response of -50% or lower; inconclusive = between -30% and -50%; inactive = -30% or higher; note: value at the top dose of about 77 µM; % is set by controls: 0 for no effect and ±100 for the full control effect
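Compounds were pin-transferred onto PI5P4Kalpha and substrate in HEPES pH 7.4 buffer with EGTA, CHAPS and 5% DMSO. ATP (5 microM final) started the reaction, which ran 60 minutes at room temperature before ADP-Glo detection.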
BAZ2B inh – inhibitors of human BAZ2B bromodomain | 360,000 compounds, 4.4% hits | Q9UIF8 | Potency, µM (top dose mostly 114 µM), for inactives: at the top dose activity change, negative = inhibition, most hits filed as inhibitors | AlphaScreen BAZ2B-H3K14Ac peptide displacement; note: potency is the fitted concentration of half-maximal effect; % is set by controls: 0 for no effect and ±100 for the full control effect; nearly all actives have a fitted effect of over 60% in size
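In this displacement format the biotinylated H3(5-23) peptide acetylated at Lys14 serves as ligand at 50 nM, with BAZ2B at 50 nM in PBS pH 7.4 containing 0.01% Tween-20. Donor and acceptor beads are 10 ug/mL final.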
HP1b binding inh – blocks HP1-beta chromodomain binding to methylated histone tails; AlphaScreen HP1-beta / biotin-H3K9me3 peptide binding; Potency, µM (series often up to 114 µM), inactives show at the top dose activity change, negative = inhibition, usual class: inhibitors; 390,000 compounds, 0.56% hits; note: potency is the fitted concentration of half-maximal effect; nearly all actives have a fitted effect of over 70% in size
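AlphaScreen: HP1-beta (50 nM) preformed 30 min with biotin-H3(1-18)K9me3 peptide (50 nM) in PBS pH 7.4, 0.01% Tween-20. Compound added for 30 min at RT, then streptavidin donor/nickel chelate acceptor beads (10 ug/mL) for 30 min.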
Starred values were filed as active, the others as inactive; ? = inconclusive; . = no result given; [ ] = another dose, or the depositor's remark. Unless noted, calls come from the whole dose curve; as a rule, active = well fitted inhibition curve with a large enough effect; inconclusive = small, poorly fitted or top-dose-only effect; inactive = no such curve, though single readings can be large or run the other way.

SMILES	G9a block	JMJD2A Tudor	L3MBTL1 block	PI5P4Ka inh	BAZ2B inh	HP1b binding inh
CN(C)CCCN(C(=O)c1ccc2c(c1)CCCC2)c1nc2c(F)cccc2s1	?	45µM*	?	-3	?	?
COc1ccc(Br)cc1/C=N/NC(=O)c1cc(Br)ccc1O	40µM*	.	.	.	56µM*	.
O=C(CC(c1ccccc1)c1ccco1)Nc1nccs1 (stereo not given)	50µM*	-24%	-14%	-8	?	6%
CCCCN1C(=O)CN(C2CCCCCC2)C(=O)C1c1ccc(OCC)c(OC)c1 (stereo not given)	2%[59 µM]	-14%	.	.	-1%	34%
COc1ccc(C(=O)NCCc2csc(-c3ccc(Cl)cc3)n2)c(OC)c1	6%[59 µM]	-4%	.	.	1%	23%[57 µM]
CCCCCC1CCC(C(=O)O)CC1 (stereo not given)	4%[2.33 µM]	-3%	5%	-6	4%	19%
COc1ccc(NS(=O)(=O)c2ccc(N3CCCC3)c(NC(=S)Nc3cccc(C)c3C)c2)cc1	1.3µM*	56µM*	-14%	-27	?	?
Cc1cc(Cl)ccc1NNC(=O)CCc1ccccc1	28µM*	-13%	?	3	-17%	17%
Cc1ccc(S(=O)(=O)NC(=O)c2ccc(-c3ccc(C)c4ccccc34)o2)cc1	50µM*	45µM*	-7%	?	?	-2%
CC1(C)C/C(=N\NC(=S)Nc2ccccc2F)c2cc(O)ccc2O1	?	18µM*	-23%	-12	?	7.9µM*
COc1ccccc1NC(=O)C(=O)NCC(c1ccc2c(c1)OCO2)N1CCN(C)CC1 (stereo not given)	-6%[59 µM]	-13%	.	.	-2%	23%[57 µM]
CCc1ccc(/C=C2/SC(=S)N(CCC(=O)Nc3cccc(C(=O)O)c3)C2=O)cc1	.	50µM*	.	5	35µM*	-4%
CCN(CC(=O)Nc1c(C(=O)OC)[nH]c2ccccc12)c1ccc2c(c1)OCO2	?	?	25µM*	0	?	-7%
CCCCOC(=O)c1cccc(NC(=O)c2cc3ccccc3o2)c1	37%[59 µM]	16%	.	.	39%	59%
O=C(COc1ccccc1F)Nc1ccc(N2CCOCC2)cc1N1CCOCC1	?	-11%	20%	1	-9%	28%
O=C(Nc1ccc(C2=NCCN2)cc1)c1ccc(C(=O)Nc2ccc(C3=NCCN3)cc2)c(Cl)c1	25µM*	56µM*	-20%	-9	-28%	?
CC1CN(C(=S)NC(=O)c2ccccc2)CC(C)O1 (stereo not given)	71µM*	-25%	.	3	-38%	24%
N#C/C(=C\c1ccc(O)c([N+](=O)[O-])c1)c1nc2ccccc2s1	4µM*	20µM*	-10%	-26	25µM*	?
O=C(NNC(=S)Nc1ccccc1)C1CC1	-5%	-5%	2%	.	-3%	40%
CN1CCN(C2Cc3cc(F)ccc3Sc3ccc(Cl)cc32)CC1 (stereo not given)	.	?	.	8	.	7%
CC(C)(C)c1cc(/C=C(\C#N)C(N)=S)cc(C(C)(C)C)c1O	28µM*	.	.	.	.	.
CN1C(=O)S/C(=C/c2cccn2-c2cccc(C(=O)O)c2)C1=O	-30%	-27%	?	-9	?	24%
O=C(Cn1nc(-c2ccccc2)c2ccccc2c1=O)Nc1ccc(F)cc1	?	-20%	12%	5	-3%	12%
CCOC(=O)CN1C(=O)N(c2ccc(C)c(C)c2)S(=O)(=O)c2ccccc21	1%[59 µM]	-8%	.	.	-2%	23%
CCn1c(SCc2cccc(Br)c2)nnc1-c1nonc1NC(C)=O	0%[59 µM]	6%	.	.	1%	57%
COc1cccc(NC(=O)c2cc(-c3ccco3)nc3ccccc23)c1	.	?	.	-27	.	-21%
CC(=O)Nc1ccc(C2=NNC(=Nc3cccc(S(=O)(=O)N(C)C)c3)SC2)cc1	25µM*	35µM*	-27%	-71*	-32%	?
CCN(Cc1cnn(C)c1)C(=O)c1cc(COc2ccc(F)cc2F)on1	7%[59 µM]	1%	.	2	3%	42%
